About 5,900 (2.8%) of roughly 210,000 compounds were called active. Not shown: some 5% with an inconclusive outcome. The full list was thinned out, with actives kept by preference. Unmarked numbers belong to inactive results. The call rests on the fitted dose curve; in most records, active means well fitted activation curve with a large enough effect; inconclusive means small, poorly fitted or top-dose-only effect; inactive means no such curve, though single readings can be large or run the other way.
assay: qHTS Assay for Enhancers of SMN2 Splice Variant Expression; conditions: HEK293 SMN2-luciferase splicing reporter, luminescence, 30-36 h; series mostly up to 46.1 µM; activity change, positive = activation: at the top concentration; further: nearly all actives have a fitted effect of over 55% in size; on activity change, positive = activation: % of control where 0% means no effect
Excerpt: NIH Chemical Genomics Center [NCGC] NIH Molecular Libraries Probe Production centers Network [MLPCN] MLPCN Grant: R03 MH084179-01 Assay Submitter (PI): Elliot Androphy NCGC Assay Overview: Spinal muscular atrophy (SMA) is caused by insufficient levels of the survival motor neuron protein SMN. The SMN locus on chromosome 5q13 contains two inverted copies of SMN called SMN1 and SMN2 which are 99% identical at the amino acid level. SMN1 is a fully functional protein and SMN2 skips exon 7 90% of the time. Skipping of exon 7 produces non-functional protein product. 10% of the SMN2 protein includes exon 7 and is fully functional. In the SMA disease state, mutations in the SMN1 locus are the cause of the disease state. Because only 10% of SMN2 is of the fully functional form, it is not sufficient to overcome the deficiency produced by the loss of the SMN1 product. A therapy that either increase the amount of SMN2 product made or to increase the inclusion of exon 7 has been proposed for the treatment of SMA. We have designed an assay to identify small molecules that can increase the amount of functional SMN2 product by appending a luciferase reporter gene after the native SMN2 gene, such that inclusion of exon 7 in the expressed product places the luciferase sequence in frame, thus generating functional luciferase enzyme.
NCGC Assay Protocol Summary: This screen utilizes a luciferase reporter gene assay, combining the promoter and splicing based cassettes in tandem with the major portion of the native SMN2 cDNA, and then transfected into HEK293 cells. Compounds that increase luciferase signal presumably enhance expression of the functional SMN2 splice variant. Passaging media contained DMEM w/ glutamax (+phenol red) 10% FCS, 1x pen/strep, 200 ug/ml hygro, 1x sodium pyruvate. Assay media contained DMEM w/ glutamax (-phenol red) 10% FCS, 1x pen strep, 1x pyruvate Sequence, Parameter, Value, Description (1) Cells, […], 2000 cells/well, 1536 TC treated White solid bottom plate (2) Time, 10-12 hours, 37C 5% CO2 (3) Compound, 23 nl, MLSMR Library (4) Control Compound, 23 nL, Sodium butyrate st 4.5mM (final) conc (5) Time, 30-36 hours, 37C 5% CO2 (6) Reagent, 3 ul, One Glo (TM) from Promega (7) Time, 5-15 minutes, Room temp (8) Detector, Viewlux: luminescent read, 60 second integration, high speed 2x binning Keywords: Spinal muscular atrophy, SMA, SMN2, high throughput screening, MLSMR, MLPCN, NIH Roadmap, qHTS and NCGC
Potency means the concentration at half of the fitted maximal effect.

Structure (SMILES) | activity change, positive = activation | Potency
COc1ccc(C(=O)N/N=c2\oc3ccccc3cc2C(N)=O)cc1 | -10.2% | –
Cc1cc(C)cc(NC(=O)CSc2oc(-c3ccccc3)nc2S(=O)(=O)c2ccc(Cl)cc2)c1 | 0.788% | –
Cn1c(=O)c2c(-c3ccccc3Br)n(Cc3ccccc3)cc2n(C)c1=O | -0.398% | –
CCOC(=O)c1c(N)nn(C(=O)c2ccccc2)c1-c1ccccc1 | -1.78% | –
O=C(OC1CCOC1=O)c1ccc(-c2nc3ccccc3s2)s1 (stereo not drawn) | – | 12.6 µM (active)
CCOc1ccc2nc(C(=O)N3CCCC(C)C3)sc2c1 (stereo not drawn) | – | 2.82 µM (active)
O=C(OCc1ccc(Br)cc1)c1cccc(-c2nnc(-c3ccccc3)o2)c1 | – | 2.24 µM (active)
COc1cc(SC)ccc1C(=O)Nc1nc(C)cs1 | -80.7% | –
O=C(Nc1ccn(Cc2ccccc2)n1)c1cccc(F)c1 | – | 2.82 µM (active)
O=C(Cc1ccccc1)NNC(=O)C1CCN(c2ncccn2)CC1 | 4.38% | –
Cc1ccc(Cl)cc1N1CCN(C(=O)CN2C(=O)COc3ccc(S(=O)(=O)N4CCOCC4)cc32)CC1 | 1.39% | –
CCc1nnc(NC(=O)c2c(O)c3c([nH]c2=O)CCCC3)s1 | – | 14.1 µM (active)
CCC(=O)N1CCc2cc(S(=O)(=O)CCC(=O)N3CCN(c4ccccc4F)CC3)ccc21 | -19.7% | –
CCSc1nnc(NC(=O)c2ccc(C)cc2)s1 | – | 14.1 µM (active)
COc1ccc(NC(=O)c2ccccc2[N+](=O)[O-])cc1OC | 16.3% | –
O=C(Cc1cccc2ccccc12)NCCC1=CCCCC1 | -1.2% | –
COc1ccccc1-c1ccnc2[nH]n(-c3ccccc3)c(=O)c12 | 4.34% | –
O=C(c1cnn2ccccc12)N1CCc2ccccc21 | – | 11.2 µM (active)
O=C(c1ccc(C(F)(F)F)cc1)N1CCC(c2nc(-c3ccc(S(=O)(=O)N4CCCC4)cc3)no2)CC1 | 2.89% | –
Cc1cc(C)c2oc(C(=O)Nc3ccc(S(=O)(=O)N4CCCCCC4)cc3)cc(=O)c2c1 | 6.66% | –
O=C(Nc1cccc(-c2nc3ncccc3o2)c1)c1ccco1 | -8.65% | –
Cn1c(COc2ccccc2C(C)(C)C)nc2ccccc21 | 0.0855% | –
O=C(CSC(=S)N1CCOCC1)c1ccccc1 | – | 0.794 µM (active)
COc1ccc(-c2csc(N3CCN(Cc4ccc5c(c4)OCO5)CC3)n2)cc1 | -26% | –
CC(C)CC(NS(=O)(=O)c1ccc2c(c1)oc(=O)n2C)C(=O)NCc1ccccc1Cl (stereo not drawn) | 4.01% | –
CCOC(=O)C1CCCN(C(=O)Cn2ncc3c(C)n(Cc4ccc(F)cc4)c(C)c3c2=O)C1 (stereo not drawn) | -22.8% | –

Structure (SMILES) | activity change, positive = activation | Potency
O=C(Nc1ccc2c(c1)OCO2)c1ccc(N2C(=O)c3ccccc3C2=O)cc1 | -0.0472% | –
CC(C)(C)c1ccc(/C=C/C(=O)NC2CCS(=O)(=O)C2)cc1 (stereo not drawn) | -25.1% | –
Cc1cccc(NC(=O)c2ccc3ccccc3n2)n1 | – | 12.6 µM (active)
CCN1CCN(c2ccc(NC(=O)c3cnccn3)cc2)CC1 | – | 11.2 µM (active)
O=c1c2cccnc2n(Cc2cccc(F)c2)c(=O)n1Cc1ccccc1Cl | 2.72% | –
Cc1ccc2cccc(NC(=O)c3cccc4ccccc34)c2n1 | -1.04% | –
CCOC(=O)c1ccc(NC(=O)C2CC(=O)NC(=Nc3ccc(C)c(C)c3)S2)cc1 (stereo not drawn) | -9.52% | –
COc1ccc(CNC(=O)c2ccc(NC(=O)N3CC4CCCN4c4ccccc43)cc2)cc1 (stereo not drawn) | -6.58% | –
Cc1nc2nc(SCC(=O)N(Cc3ccccc3)C(C)C)nn2c(C)c1Cc1ccccc1Cl | -19.2% | –
Cc1[nH]c2ccccc2c1SCC(=O)Nc1nccs1 | – | 25.1 µM (active)
Cc1ccc(S(=O)(=O)N2CCc3cc(C(=O)Nc4ccc(Cl)cc4C)ccc32)cc1 | -7.76% | –
CCc1nccn1S(=O)(=O)c1cc(Br)ccc1Br | 1.92% | –
COc1ccc(C(=O)Nc2nc(-c3ccc(S(=O)(=O)N4CCOCC4)cc3)cs2)cc1 | -69.5% | –
O=C(Nc1cccc(Cl)c1N1CCOCC1)c1ccc2c(c1)OCCO2 | -0.872% | –
Cc1nc(SCC(=O)N2CCN(c3ccccc3)CC2)[nH]c(=O)c1C | 7.64% | –
CCOC(=O)c1ccc(NC(=O)CC2C(=O)N(c3cccc(OC)c3)C(=O)N2C2CCCCC2)cc1 (stereo not drawn) | 1.93% | –
Cc1ccc(C)c(CN2C(=O)c3ccccc3S(=O)c3ccc(C(=O)N4CCOCC4)cc32)c1 (stereo not drawn) | -1.41% | –
COc1ccccc1CNC(=O)CCn1c(=O)c2ccccc2n(CC(=O)Nc2ccc(Br)cc2F)c1=O | 5.14% | –
COc1cccc(OC)c1C(=O)Nc1ccc(N2CCCCC2)cc1 | -25.4% | –
COc1ccc(-c2c3c(=O)n(C)c(=O)n(C)c3c3c(C)nc4ccccc4n23)cc1 | 7.52% | –
O=C(Nc1cc2ccccc2oc1=O)C1CCCCC1 | – | 4.47 µM (active)
C(=N\n1cnnc1)/c1cccnc1 | 3.41% | –
COc1ccc2c(c1)CCc1c(C(=O)Nc3cc(C)ccc3O)noc1-2 | 21.9% | –
CCOc1ccc(CNCCSc2nnnn2C)cc1 | -10.5% | –
COc1ccc(CCN2C(=O)c3oc4cc(C)cc(C)c4c(=O)c3C2c2ccccc2F)cc1OC (stereo not drawn) | 4.2% | –
O=C(Nc1ccc2c(c1)OCCO2)C1CCCN(c2ncccn2)C1 (stereo not drawn) | – | 3.98 µM (active)

Structure (SMILES) | activity change, positive = activation | Potency
COc1ccc(NC(=O)CSC2=Nc3ccccc3C3=NC(CC(=O)NCc4ccccc4OC)C(=O)N23)cc1Cl (stereo not drawn) | 7.19% | –
CSCCC(Nc1nc2ccccc2s1)C(=O)O (stereo not drawn) | 0.0276% | –
O=C(CSc1oc(-c2ccccc2)nc1S(=O)(=O)c1ccc(Br)cc1)NC1CCCCC1 | -5.27% | –
COc1cccc(C(=O)c2sc3nc(-c4ccccc4)cc(C(F)(F)F)c3c2N)c1 | -9.67% | –
COc1ccc(CCn2cc3c(c2-c2ccc(Br)cc2)c(=O)n(C)c(=O)n3C)cc1OC | -0.506% | –
NS(=O)(=O)c1cc(C(=O)NCCOc2ccccc2)c(Cl)cc1Cl | 5.16% | –
Cc1cc(-c2ccccc2)n2nc(-c3ccccc3)cc2n1 | -3.97% | –
Cc1ccc(C(=O)Nc2ccc(C)c(S(=O)(=O)N(C)C)c2)s1 | – | 12.6 µM (active)
COc1cccc(NC(=O)N(Cc2cn(C)c3ccccc23)C2CCCCCC2)c1 | -10.9% | –
COc1cccc(C(=O)NC2=NC(c3ccc(N(C)C)cc3)CC(=O)N2)c1 (stereo not drawn) | -5.38% | –
C/C(=N\NC(=O)c1ccccc1C)c1ccc(N2CCOCC2)cc1 | 16.8% | –
Cc1ccc(-c2csc(NNC(=O)c3ccccc3)n2)cc1 | 6% | –
CCCn1c(NCc2ccc(N(CC)CC)cc2)nc2ccccc21 | -50.8% | –
O=C(Nc1cccnc1)c1ccc2c(c1)OCO2 | 27.6% | –
CC(=O)c1sc(N2C(=O)c3oc4ccccc4c(=O)c3C2c2ccc(C)cc2)nc1C (stereo not drawn) | -8.25% | –
CCCCOC(=O)CSc1ncnc2sc3c(c12)CCC(C)C3 (stereo not drawn) | 2.8% | –
CC(=O)c1sc(NC(=O)c2ccc(C)cc2)nc1C | – | 5.62 µM (active)
CC(C)=C(NC(=O)c1ccccc1)C(=O)N/N=C(\C)c1ccccc1O | -18.1% | –
Cc1cc(Nc2ccccc2)n(C(=O)c2ccc(N)cc2)n1 | – | 11.2 µM (active)
O=C(Nc1ccccc1)c1ccc2nsnc2c1 | 14% | –
CCSc1nnc(-c2cc3c(s2)-c2ccccc2CC3)o1 | – | 15.8 µM (active)
CCOC(=O)c1ccc(NC(=O)c2ncn(-c3ccccc3)n2)cc1 | 2.79% | –
COC(=O)c1sc2ncccc2c1-n1c(C)ccc1C | 6.92% | –
Cc1cccc(-n2c(C)cc(/C=N\NC(=O)c3cccs3)c2C)c1 | – | 2 µM (active)
CCc1ccc(C2CC(=O)c3c([nH]c(C(=O)OCc4ccc(C)cc4)c3C)C2)cc1 (stereo not drawn) | 6.39% | –
O=C(NCCc1ccccc1)c1ccc(NC2=NC3CS(=O)(=O)CC3S2)cc1 (stereo not drawn) | -12.9% | –

Structure (SMILES) | activity change, positive = activation | Potency
CCCNC(=O)C(CC)n1nc(CC)n2c(cc3oc(C)cc32)c1=O (stereo not drawn) | -16.5% | –
CCc1ccc2oc(-c3ccc(NC(=O)c4cc5ccccc5o4)cc3)nc2c1 | 6.02% | –
Cc1ccc(-c2csc(NC(=O)Cc3cccs3)n2)cc1C | -12.8% | –
c1csc(-c2nc(-c3ccncc3)no2)c1 | – | 15.8 µM (active)
O=C(Nc1cc(N2CCOCC2)ncn1)NC1(C(F)(F)F)Oc2ccc(Cl)cc2O1 (stereo not drawn) | – | 20 µM (active)
COc1ccc(Oc2coc3cc(OC(=O)c4cncc(Br)c4)ccc3c2=O)cc1 | -2.3% | –
CCOC(=O)N1CCc2c(sc3c2c(=O)n(Cc2ccccc2)c(=O)n3CC(=O)Nc2cccc(C)c2)C1 | 3.36% | –
OCCNc1nc2ccccc2[nH]1 | -20.5% | –
O=C(NC1=NCCS1)c1ccc(Cl)s1 | – | 15.8 µM (active)
CC(C)Cn1c(C2CC(=O)N(c3ccccc3Cl)C2)nc2ccccc21 (stereo not drawn) | -18.1% | –
CCOC(=O)c1sc(NC(=O)COc2ncnc3ccccc23)c(C(=O)OCC)c1C | -29.8% | –
O=C(Nc1ccc2oc(-c3ccc(O)c(Br)c3)nc2c1)c1cc2ccccc2o1 | 1.87% | –
Cc1cccc(CSc2nnc(NC(=O)CSc3nnc(C)s3)s2)c1 | -6.2% | –
O=C(CN1C(=O)COc2ccccc21)Nc1ccc(F)cc1 | 6.4% | –
CCc1nc2nc(C)cc(Nc3ccc(F)c(Cl)c3)n2n1 | -8.09% | –
CCOC(=O)c1cc2c(=O)n3ccccc3nc2n(CC2CCCO2)c1=NC(=O)c1ccccc1F (stereo not drawn) | 10.2% | –
CN(Cc1ccccc1)C(=O)c1cn(C)c2ccc(S(=O)(=O)N(C)C3CCCCC3)cc2c1=O | -3.3% | –
COc1ccc(CNC(=O)Cc2coc3ccc(C(C)C)cc23)cc1 | -4.8% | –
CC(=O)c1cccc(NC(=O)Nc2ccc(C)cc2)c1 | -13.7% | –
NNC(=O)c1ccc(Cl)cc1Cl | -3.46% | –
O=C(Cn1c(=O)n(Cc2cccs2)c(=O)c2cccnc21)Nc1ccc(F)cc1 | 0.241% | –
COc1ccc(CCNc2nc(-c3cccc(NC(C)=O)c3)cs2)cc1OC | -26.4% | –
COc1ccc(/C=C/C(=O)N2CCCC2)cc1OC | 10.2% | –
COc1cc(/C=C/C2=CC(C)(C)NC(=S)N2)cc(OC)c1OC | – | 11.2 µM (active)
Fc1ccc2c(c1)C(c1cccnc1)=NNC(c1cccs1)=N2 | -11.3% | –

From PubChem BioAssay AID1458 (National Center for Advancing Translational Sciences (NCATS), 2008)
